Results reported in the supplement of paper PMC6555819.

Key:
Experiment in all cases: PBM binding z-score (relative to random genomic background probes); higher = stronger binding; sequences stand for … in GC…GCGATTGACAGCGTAGAATGAAGG
[1] = system: FXR:RXRa (NR concentration 270 nM, RXRa partner concentration 90 nM)
Procedure, shortened: (§1)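 Regression normalization was applied to scanned fluorescence from custom Agilent 4×180K protein-binding microarrays. Before scanning, arrays were incubated 1 h with ligand-free nuclear receptor dimers, and binding was detected with antibodies against each partner (one per run). Binding z-scores use the random background probes as reference.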

[2] = system: LXRa:RXRa (NR concentration 270 nM, RXRa partner concentration 90 nM)
Procedure, shortened: as §1

[3] = system: LXRa homodimer (NR concentration 270 nM)
Procedure, shortened: as §1

[4] = system: LXRb:RXRa (NR concentration 270 nM, RXRa partner concentration 90 nM)
Procedure, shortened: as §1

[5] = system: LXRb homodimer (NR concentration 270 nM)
Procedure, shortened: as §1

[6] = system: PPARa:RXRa (NR concentration 270 nM, RXRa partner concentration 90 nM)
Procedure, shortened: as §1

[7] = system: PPARg:RXRa (NR concentration 180 nM, RXRa partner concentration 90 nM)
Procedure, shortened: as §1

[8] = system: PPARg:RXRa 270nM:90nM, anti-RXR (NR concentration 270 nM, RXRa partner concentration 90 nM)
Procedure, shortened: as §1

[9] = system: PPARg:RXRa 30nM:10nM, anti-RXR (NR concentration 30 nM, RXRa partner concentration 10 nM)
Procedure, shortened: as §1

[10] = system: PPARg:RXRa 90nM:30nM, anti-RXR (NR concentration 90 nM, RXRa partner concentration 30 nM)
Procedure, shortened: as §1

[11] = system: PPARg:RXRa DBDmut IVT, anti-RXR (DBD mutation: RXRa K156A/R161A, NR concentration 270 nM, RXRa partner concentration 90 nM)
Procedure, shortened: as §1

[12] = system: PPARg:RXRa IVT, anti-PPARg (NR concentration 270 nM, RXRa partner concentration 90 nM)
Procedure, shortened: as §1

[13] = system: PPARg DBDmut:RXRa IVT, anti-PPARg (DBD mutation: PPARg1 K132A/R137A, NR concentration 270 nM, RXRa partner concentration 90 nM)
Procedure, shortened: as §1

[14] = system: PPARg DBDmut IVT, anti-PPARg (DBD mutation: PPARg1 K132A/R137A, NR concentration 270 nM)
Procedure, shortened: as §1

[15] = system: PPARg homodimer (NR concentration 180 nM)
Procedure, shortened: as §1

[16] = system: PXR:RXRa (NR concentration 270 nM, RXRa partner concentration 90 nM)
Procedure, shortened: as §1

[17] = system: PXR homodimer (NR concentration 270 nM)
Procedure, shortened: as §1

[18] = system: RARa:RXR (NR concentration 270 nM, RXRa partner concentration 90 nM)
Procedure, shortened: as §1

[19] = system: RARa homodimer (NR concentration 270 nM)
Procedure, shortened: as §1

[20] = system: RARb:RXRa (NR concentration 270 nM, RXRa partner concentration 90 nM)
Procedure, shortened: as §1

Sequence	PBM binding z-score [1]	PBM binding z-score [2]	PBM binding z-score [3]	PBM binding z-score [4]	PBM binding z-score [5]	PBM binding z-score [6]	PBM binding z-score [7]	PBM binding z-score [8]	PBM binding z-score [9]	PBM binding z-score [10]	PBM binding z-score [11]	PBM binding z-score [12]	PBM binding z-score [13]	PBM binding z-score [14]	PBM binding z-score [15]	PBM binding z-score [16]	PBM binding z-score [17]	PBM binding z-score [18]	PBM binding z-score [19]	PBM binding z-score [20]
GCTGGTAGGTCAACTGATGGTCAGCTAAAGCTCG	4.7	3.62	0.696	2.66	0.322	4.64	4.59	4.72	1.84	3.71	5.49	5.82	0.658	0.562	3.06	2.3	-0.226	3.53	1.16	4.29
TCGAGTAGGTTAGGGGCATCCAGAATGGCGTCGA	0.419	0.286	-0.391	0.913	-0.812	1.38	0.651	2.05	1.32	1.8	1.78	1.45	-0.511	-0.719	0.537	0.349	-0.0589	0.496	-0.597	1.18
TCTATTAGTTGAAGGGCAACCGGCGAGTCCGTTT	0.888	1.19	0.417	0.88	0.229	0.966	-0.211	2.04	3.53	2.92	2.36	0.473	0.341	0.729	1.25	0.943	0.705	0.455	0.951	1.74
AATATAGGGTCACTAGGCCAGAGTAGGTACGAAT	6.26	5.13	0.894	4.07	0.704	5.67	8.45	6.68	3.94	5.68	5.21	6.14	2.32	1.64	2.41	3.05	0.508	4.66	0.81	4.11
CATACAGGGTCAGCTAGGACAGAGTAGGGACGGC	4.48	2.8	-0.0468	2.29	0.178	4.13	3.16	2.87	0.481	1.76	1.2	2.23	0.778	0.0196	0.881	2.07	0.128	3	0.439	4.04
AGTCAAAGTTAAGGACGAGGTAACGTAAAGCACG	-0.0625	-0.031	-0.464	-0.186	-0.644	0.245	0.85	0.357	0.301	0.179	-0.606	0.576	-0.425	0.362	-0.757	-0.127	0.18	1.19	0.205	0.889
CCTGCTAGGTCATGGTCAGCTAATCTACAGTATG	3.81	2.6	0.19	1.83	-0.244	3.52	2.37	2.98	0.934	1.97	4.5	4.22	0.0201	0.284	0.79	1.41	0.115	2.34	0.369	3.95
TTACCAACGTGAGCTGAGGTCGTTGATCCAACTC	0.516	0.0402	-0.0796	0.169	-0.442	0.553	-0.116	-0.131	0.0496	-0.0803	-0.844	-0.235	-0.101	-0.365	-0.384	1.52	0.291	0.951	-0.767	0.217
GCGAGTGGGGCAAAGCAGGTTACCATAAGGTTGG	0.592	0.51	-0.115	0.552	-0.338	1.36	0.889	1.12	-0.171	0.35	3.82	2.88	-0.867	-0.658	0.436	0.562	-0.254	0.873	0.0402	1
GCAGACAGGTGAAGCGCAGGTAACTCAGGGTGGC	-0.663	-0.276	-0.718	-0.713	-1.29	-0.0823	0.129	-0.656	-1.07	-0.9	0.302	0.226	-0.748	-1.21	-0.277	-0.484	-0.646	-0.125	-1.03	0.497
CCAGACAGGTGAGAAGGTTACTCAGCCTCGATTA	0.207	0.568	-0.0205	0.724	-0.277	1.54	0.536	0.872	0.0606	0.56	0.947	1.04	-0.652	-0.801	1.03	0.441	0.133	1.23	0.46	1.36
CGTCCAAGGTCAGCAGGTCAATGAAAGCGACGTG	6.32	4.32	0.919	3.56	-0.0922	5.37	5.19	5.03	1.33	3.38	3.22	3.95	-0.262	-0.753	2.98	4.21	0.593	5.49	0.0185	5.24
TTACCAAGGTGAAGGTCGTTCATCCCTCTGTAGA	1.75	2.56	0.0622	1.51	-0.519	2.77	3.06	4.13	2.5	3.8	1.8	3.39	-0.313	0.687	0.597	1.9	0.214	1.55	-0.144	2.54
CCGCGTAGGTTATGGGGCATTCAGGCAACGGTGA	0.332	0.33	-0.277	0.756	-0.566	1.43	0.613	1.17	-0.391	0.458	0.695	0.593	-1.12	-0.878	0.303	-0.0775	-0.606	0.609	0.000588	0.985
AGAACGAGGGCAATGAGTTGGTAGCACGGGTGGC	0.301	0.0909	-0.759	-0.443	-0.642	1.18	0.956	0.772	-0.238	0.196	3.11	2.58	0.246	-0.0657	-0.218	0.943	1.44	0.0918	-0.865	1.96
CCGACTGTGGCAGAAAGGTTACCATACCATCCGG	0.385	0.528	0.0726	0.75	-0.636	2.16	2.03	3.65	1.73	3.6	0.332	0.812	-0.741	-1.03	0.662	0.984	-0.427	1.47	-0.0301	1.45
TCTTGTAGATCAACAGGAGGTTAAGAGAGATCGA	-0.193	1.14	-0.121	0.527	-0.544	1.3	0.126	1.38	2.38	1.73	1.53	0.53	0.135	-0.105	-0.206	0.838	-0.445	0.613	-0.275	0.493
TAGCCTAGGTCAGATCGGGCCAGTAAACGCTATA	2.02	1.16	-0.524	0.637	-0.2	1.5	0.341	0.516	-0.817	-0.377	0.412	1.24	-0.563	-0.294	-0.374	1.12	-0.666	0.814	-1.71	2.85
TCATATAGGTACAAGGTGAAAGTCGGTGTGGTAA	0.883	1.08	0.335	1.18	0.0749	3.3	4.66	5.75	5.85	6.21	3.23	2.75	0.878	0.815	1.21	0.845	0.358	1.25	1.19	1.12
TAGCATAGGTCAGATCGGGCCAGTATACGCTATA	3.66	2.95	-0.198	2.08	-0.138	3.38	1.65	1.67	0.311	1.05	-0.136	0.798	-0.196	-0.529	0.679	2.5	-0.583	2.5	-0.285	3.37
CAGACTAGGTCAGGGCCAGTATAGGAGGAACGTT	1.14	0.664	-0.52	0.152	-0.575	2.57	3.84	3.65	1.04	2.5	5.95	6.11	0.269	0.382	0.388	0.0784	-0.249	0.723	-0.255	3.12
TCGAGTAAGTTAGGGGCATTCAGAATGGCGTCGA	0.474	0.581	-0.298	0.52	-1.13	0.686	-0.191	0.338	1.03	0.613	0.867	-0.26	-1.43	-0.704	0.141	0.512	0.0747	0.66	-0.608	0.456
GCAGACAGGTGAAACGCAGGTATCTCAGGGTGGC	-0.22	-0.184	-0.68	-0.253	-1.19	0.544	0.481	0.0316	-0.675	-0.473	0.78	0.498	-0.724	-0.85	-0.577	-0.328	-0.634	0.112	-0.595	0.463
TCATATAGGTAAAGGTGAAATTCGAACGATATGA	0.843	1.08	-0.192	1.14	0.15	3.13	4.11	4.26	4.22	4.3	3.77	3.94	1.35	1.08	0.745	0.895	0.378	1.54	0.597	1.77
GCTCGGAGGACAAGGTCAGCGCTTTGTCCGTAGA	2.42	2.15	-0.539	1.88	-0.677	2.94	0.785	2.1	-0.477	0.958	0.29	1.07	-1.37	-1.53	1.12	2.18	-0.34	2.68	-0.859	3.88
CCAGACAGGTGAGAAGGTAACTCTGCCTCGATTA	0.00014	0.0948	-0.229	0.114	-0.103	0.793	0.466	0.906	-0.293	0.346	1.34	0.644	-0.0545	-0.239	0.832	0.051	0.394	0.441	-0.197	0.638
AATACAGGGTCATCGTAGGCCAGACTACGCACAG	7.17	6.52	2.16	5.02	1.46	6.05	6.77	6.04	2.96	4.83	2.63	4.16	1.31	1.03	2.16	4.73	0.736	4.7	0.914	4.5
ATCTCTAGGTAACCAATTTCAGTGAATGCCGAAC	0.444	0.64	0.561	0.348	1.28	0.596	0.441	0.547	0.162	0.306	3.89	2.94	1.28	1.42	0.77	0.453	0.601	0.264	0.959	0.458
ATCGAAAGGTCGTCAGGTGAGTATACAGAAAGGC	5.1	3.98	0.518	3.25	0.804	4.7	3.63	3.86	1.5	2.93	0.0444	2.18	2.81	1.05	2.13	3.04	0.936	3.91	0.966	3.84
